The list is not random: actives were taken first. Their share in the collection is about 8.1%.
KB-3-1 cytotox – KB-3-1 parental cell cytotoxicity | KB-3-1 viability, CellTiter-Glo ATP luminescence, 72 h | Potency, µM (series often up to 46.1 µM), actives largely listed as cytotoxic | 400,000 tested, 1.4% active; also: % is scaled to controls: 0 for no effect and ±100 for the full control effect; nearly all actives have a fitted effect of over 60% in size
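Cytotoxicity in the drug-sensitive parental line KB-3-1 was scored as loss of CellTiter-Glo luminescence following 72 h incubation with compound. Values come from curve fitting of normalized concentration-response data.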
SW480 rereplic – inducers of DNA re-replication in SW480 colon cancer cells; Potency, µM (titrated, usually from 46.1 µM), for inactives: at the top dose re-replication activation, actives largely listed as activators; AID 624297; SW480 DNA re-replication, Hoechst DNA content imaging, 48 h; 340,000 tested, 1.8% active; also: % of control where 0% means no effect; nearly all actives have a fitted effect of over 55% in size
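250 cells/well; 23 nL cpd via pin tool; 48 hr, 37 C, 5% CO2; Hoechst 40 min; imager read of total nuclear intensity, ex 405/em 500-530 nm.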
MCF10A rereplic – DNA re-replication induction in MCF 10a cells; MCF 10A DNA re-replication, Hoechst nuclear intensity, 48 h; Potency, µM (series often up to 46.1 µM), for inactives: at the top dose activity, positive = re-replication, most hits filed as activators; 350,000 tested, 2.9% active; AID 624296; also: % of control where 0% means no effect; nearly all actives have a fitted effect of over 50% in size
ELG1 repair inh – ELG1-dependent DNA repair inhibition. HEK293T ELG1-luciferase reporter, luminescence, 16 h; DNA damage induced by 5-fluorouridine. Potency, µM (highest dose often 46.1 µM), inactives show at the highest dose activity change, negative = inhibition, usual class: inhibitors. 330,000 tested, 2.3% active. AID 504467; also: % is scaled to controls: 0 for no effect and ±100 for the full control effect; nearly all actives have a fitted effect of over 55% in size
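5-Fluorouridine DNA damage + compound/DMSO, 2,000 cells/well, 16 h, 37 °C/5% CO2. ONE-Glo, 30 min RT, luminescence. Readout = decrease in reporter signal.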
KB-V1 cytotox – kills drug-selected multidrug resistant KB-V1 cells; KB-V1 MDR cells viability, CellTiter-Glo, 72 h; Potency, µM (top dose mostly 46.1 µM), most hits filed as cytotoxic; 400,000 tested, 3.4% active; also: % is scaled to controls: 0 for no effect and ±100 for the full control effect; nearly all actives have a fitted effect of over 60% in size
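Following 72 h at 37 degrees C with compound, KB-V1 cell viability was read by CellTiter-Glo luminescence, medium being phenol-red-free DMEM plus 10% FBS; concentration-response parameters came from normalized, curve-fitted qHTS data.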
* marks the source's active call; other numbers are inactive results; i = inactive; ? = inconclusive; . = no result given. Calls follow the shape of the dose curve; as a rule, active = well fitted curve in the direction sought with a large enough effect; inconclusive = small, poorly fitted or top-dose-only effect, or another doubt; inactive = no such curve, though single readings can be large; an effect the other way counts as inactive or inconclusive. Potency is read from the fitted curve at half-maximal effect.

SMILES	KB-3-1 cytotox	SW480 rereplic	MCF10A rereplic	ELG1 repair inh	KB-V1 cytotox
CCc1ccc([C@@H]2CC=C(C(=O)O)[C@H](c3cccc(Cl)c3)N2S(=O)(=O)c2ccc(C)cc2)cc1	i	-9%	28%	?	?
CN(C(=O)c1ccccc1OCc1ccc(Cl)cc1)c1ccccc1	i	-2%	-1%	-3%	i
O=C(Nc1cccc(OC(F)(F)F)c1)C1Cc2c(-c3ccc4c(c3)OCO4)ccnc2O1 (stereo not drawn)	i	.	.	.	i
O=C(Nc1cccc(C(=O)NC2CCCC2)c1)c1ccccc1	i	0%	2%	-2%	i
COc1ccc(OCC(=O)Nc2cc(-c3ccccc3F)nn2-c2ccccc2)cc1	i	.	.	.	i
Cc1c(C(=O)NC(C)C)c(-c2ccccc2)nn1-c1ccccc1	i	-194%	2%	0%	21µM*
COc1ccc(OC)c(Nc2nc(-c3sc(N)nc3C)cs2)c1	i	11%	9%	12µM*	i
Cc1ccc(CS(=O)(=O)c2ncc(Cl)c(C(=O)Nc3nnc(C(C)C)s3)n2)cc1	?	6%	?	?	?
COc1ccc(C)cc1NS(=O)(=O)c1ccc2c3c(cccc13)C(=O)N2	i	.	.	.	?
COc1cc2oc(=O)cc(-c3ccc(-c4ccc(CO)cc4)cc3)c2c(OC)c1OC	i	-12%	?	5.8µM*	i
O=C(Cc1ccc(Br)cc1)NCc1ccccc1	5.8µM*	5.8µM*	5.8µM*	?	4.6µM*
CCCCCc1c(-c2ccc(F)cc2)ncn1CCc1ccccc1OC	18µM*	.	.	.	12µM*
COc1cccc(NC(=O)COC(=O)c2ccccc2C(=O)N(C)c2ccccc2)c1	i	-2%	6%	1%	23µM*
CCCn1cnc2c(SCc3ccccc3Cl)nc(N)nc21	?	-5%	?	.	?
COc1ccc(-c2cc3nc4c(c(N5CCC6(CC5)OCCO6)n3n2)CCC4)cc1	?	-6%	1%	?	i
O=C(CN1C(=O)c2cccc3cccc1c23)N1CCN(c2cccc(Cl)c2)CC1	i	3%	-3%	-3%	i
Cc1ccc(NC(=O)Cn2c(=O)n(CCCCC(=O)NCCc3ccccc3)c(=O)c3ccccc32)c(C)c1	i	.	.	.	i
CCC(=O)Nc1ccc(N2CCN(C(=O)c3cccs3)CC2)cc1	i	-174%	0%	0%	i
CSc1ncnc2c1ncn2CCCNCc1ccccn1	?	.	.	.	i
CC(C)c1ccc(-n2nnnc2SCc2nc(N)nc(N)n2)cc1	i	.	.	.	i
Cc1ccc(S(=O)(=O)CC(=O)Nc2ccc(Cl)cn2)cc1	i	-13%	4%	-18%	?
CCCn1c(O)c(N=NC(=O)c2ccco2)c2ccccc21	?	4%	14%	?	2.6µM*
O=C(Nc1ccccc1C(=O)Nc1ccccn1)c1cccc([N+](=O)[O-])c1	i	11%	3.7µM*	-11%	i
O=C(N/N=C/c1ccc[nH]1)c1ccccc1OCc1ccc(F)cc1	i	-16%	7%	-2%	i
CCc1ccccc1-n1ncc(C(=O)Nc2ccccc2OC)c1C	i	0%	6%	-15%	?
SMILES	KB-3-1 cytotox	SW480 rereplic	MCF10A rereplic	ELG1 repair inh	KB-V1 cytotox
CCCOc1ccccc1C1C(C(=O)OC)=CN(C(C)C)C=C1C(=O)OC	?	?	?	-9%	i
CC1=Nc2ccccc2N=C(NC(=O)CSC(=S)N2CCN(C)CC2)C1c1ccccc1 (stereo not drawn)	i	-5%	-3%	-11%	i
COc1ccccc1NC(=O)NNC(=O)C(C)Oc1ccc2ccccc2c1 (stereo not drawn)	i	3%	4%	2%	i
COc1ccc(CCNC(=O)COc2ccc(S(=O)(=O)NC3CCCCC3)cc2Cl)cc1OC	?	15%	0%	21µM*	10µM*
O=C(NC1(C(F)(F)F)N=C(c2ccccc2)NC1=O)c1ccccc1F (stereo not drawn)	i	1%	?	2%	i
COc1nc(=O)n(C2CCCO2)cc1C (stereo not drawn)	i	3%	2%	.	i
O=C(O)c1nc(-c2ccccc2)n(-c2ccccc2)n1	i	-1%	-4%	?	?
CN=C1NC(C)(C)C2CCC(C)(CC2)S1	i	2%	12µM*	.	i
COC(=O)CS(=O)(=O)c1nnc([C@H](Cc2ccccc2)NC(=O)OC(C)(C)C)o1	?	?	13µM*	?	?
Cc1ccc(Nc2nc(N)nc(CSC(=S)N3CCOCC3)n2)c(C)c1	i	-48%	10%	?	8.2µM*
COc1ccccc1NC(=O)CSc1nnc(-c2ccc(C)cc2)o1	?	-1%	5%	?	i
Cn1cnnc1SC1c2cccc3cccc(c23)C1NS(=O)(=O)c1ccc(Cl)cc1 (stereo not drawn)	i	3%	-6%	-18%	12µM*
CC(=O)Nc1ccc(S(=O)(=O)N2CCN(Cc3ccccn3)CC2)cc1	i	-3%	-2%	-1%	i
Cc1c(C(=O)N2CCN(CCc3ccccc3)CC2)oc2ccccc12	i	1%	?	-16%	13µM*
CC(Oc1ccccc1)C(=O)Nc1c(C(=O)Nc2cccc(F)c2)oc2ccccc12 (stereo not drawn)	?	.	.	.	i
CN1c2c(nc(N)[nH]c2=O)NCC1CNc1ccc(C(=O)NC(CCC(=O)O)C(=O)O)cc1 (stereo not drawn)	i	-10%	-2%	.	i
COc1ccc(C)cc1NC(=O)CSc1nnc(-c2ccc(Br)cc2)o1	i	20%	13µM*	?	i
Cc1ccc(C2C(C(=O)c3cc4ccccc4o3)=C(O)C(=O)N2CCN2CCOCC2)cc1 (stereo not drawn)	i	-1%	21µM*	-3%	i
Cc1c(CC(=O)O)c(=O)oc2c(C)c3occ(-c4ccc(Br)cc4)c3cc12	i	-9%	?	16%	i
Nc1nc(=S)[nH]c2c1C1(CCCCC1)Cc1ccccc1-2	?	-92%	2%	15%	23µM*
COc1ccc(C(C)NC(=O)c2cccc([N+](=O)[O-])c2)cc1OC (stereo not drawn)	i	7%	-1%	7%	16µM*
c1ccc(-c2nc3ccccn3c2NCc2ccc3c(c2)OCO3)cc1	i	0%	23%	-1%	i
CN1CCN(c2ccc(CNC(=O)c3cc4ccccc4o3)cc2)CC1	i	-5%	23µM*	-14%	i
Cc1ccc(S(=O)Cc2ccc(C(=O)NC3CCCCCC3)o2)cc1 (stereo not drawn)	i	.	.	.	i
CCSc1nnc(NC(=O)CSc2nc3c(c(=O)n2C)SC(C)C3)s1 (stereo not drawn)	i	3%	-4%	?	2.9µM*
COc1ccc([C@@H]2CC(=O)[C@@H]3CN(S(=O)(=O)c4ccc(C)cc4)[C@H](c4ccccc4)C[C@@H]3N2S(=O)(=O)c2ccccc2)cc1	i	.	.	.	i
CCOC(=O)c1cc(C#N)c(Oc2ccc(F)cc2)nc1-c1ccccc1	i	-4%	13%	-6%	9.2µM*
CCN(CC)C(=O)COn1c(SCC(=O)N(CC)CC)nc2ccccc2c1=O	i	-8%	-1%	-6%	16µM*
